# According to PMC7862700, “An all-to-all approach to the identification of sequence-specific readers for epigenetic DNA modifications on cytosine”:
# Target: T1, ETV3L (Homo sapiens, UniProt Q6ZN32 1-361)
# T1 sequence: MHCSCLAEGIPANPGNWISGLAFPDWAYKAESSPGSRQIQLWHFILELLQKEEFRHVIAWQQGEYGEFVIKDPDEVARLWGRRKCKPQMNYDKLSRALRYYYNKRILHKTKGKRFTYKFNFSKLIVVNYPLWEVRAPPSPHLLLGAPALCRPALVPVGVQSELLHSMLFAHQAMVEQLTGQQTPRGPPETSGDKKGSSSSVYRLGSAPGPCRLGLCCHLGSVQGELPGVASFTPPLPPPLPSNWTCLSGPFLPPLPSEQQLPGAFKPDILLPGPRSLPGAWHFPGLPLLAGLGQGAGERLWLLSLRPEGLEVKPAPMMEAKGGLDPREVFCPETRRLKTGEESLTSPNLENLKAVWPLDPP
# Experiment: DAPPL (digital affinity profiling via proximity ligation, sequencing); 10 mM Tris-HCl pH 7.5, 50 mM NaCl, 1 mM DTT, 4% glycerol, room temperature, 30 min; GST-TFs on glutathione beads, 16-mer random dsDNA library, 0.1% formaldehyde crosslink after washing; high values mean tight binding
# Conditions: protein: recombinant; tags: N-terminal GST; dsDNA, one strand shown
# Summary of the method: (§1)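 Yeast served to express human transcription factors as GST fusions, which were then captured on glutathione beads and labelled with DNA barcodes. Pooled with a tag-only sample, they were incubated with 200 nmole of a 16-mer random double-stranded DNA library for 30 min at room temperature in Tris/NaCl/DTT/glycerol buffer, washed, crosslinked with 0.1% formaldehyde, ligated by proximity, amplified by PCR and sequenced. Dividing each hexamer's read frequency for a factor by its frequency for the tag-only sample gives the binding signal.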
row,Sequence,binding signal
1,CTGATG,"1.53 fold enrichment (6-mer frequency, TF over GST control)"
2,CCCGGA,"2.8 fold enrichment (6-mer frequency, TF over GST control)"
3,TATGTG,"1.02 fold enrichment (6-mer frequency, TF over GST control)"
4,ACCCGC,"1.34 fold enrichment (6-mer frequency, TF over GST control)"
5,CTCACC,"1.16 fold enrichment (6-mer frequency, TF over GST control)"
6,CCGTAT,"1.17 fold enrichment (6-mer frequency, TF over GST control)"
7,CTCACT,"1.52 fold enrichment (6-mer frequency, TF over GST control)"
8,TTCATC,"1.24 fold enrichment (6-mer frequency, TF over GST control)"
9,CTAACG,"1.25 fold enrichment (6-mer frequency, TF over GST control)"
10,CACACA,"1.22 fold enrichment (6-mer frequency, TF over GST control)"
11,TATTGC,"1.4 fold enrichment (6-mer frequency, TF over GST control)"
12,CGCTGC,"1.17 fold enrichment (6-mer frequency, TF over GST control)"
13,ACTGCA,"1.17 fold enrichment (6-mer frequency, TF over GST control)"
14,CACATT,"1.17 fold enrichment (6-mer frequency, TF over GST control)"
15,ACCGGA,"2.97 fold enrichment (6-mer frequency, TF over GST control)"
16,CGGATG,"1.62 fold enrichment (6-mer frequency, TF over GST control)"
17,ACTTGG,"1.15 fold enrichment (6-mer frequency, TF over GST control)"
18,GAATTC,"1.41 fold enrichment (6-mer frequency, TF over GST control)"
19,CGCCGA,"1.21 fold enrichment (6-mer frequency, TF over GST control)"
20,TGCAAA,"1.15 fold enrichment (6-mer frequency, TF over GST control)"

row,Sequence,binding signal
1,AAAAAC,"1.25 fold enrichment (6-mer frequency, TF over GST control)"
2,CTTTCT,"1.5 fold enrichment (6-mer frequency, TF over GST control)"
3,TGGTCC,"1.1 fold enrichment (6-mer frequency, TF over GST control)"
4,ATTCAA,"1.34 fold enrichment (6-mer frequency, TF over GST control)"
5,CTTACA,"1.26 fold enrichment (6-mer frequency, TF over GST control)"
6,CTTGCA,"1.53 fold enrichment (6-mer frequency, TF over GST control)"
7,GATATG,"1.08 fold enrichment (6-mer frequency, TF over GST control)"
8,TCACAT,"1.24 fold enrichment (6-mer frequency, TF over GST control)"
9,CTGGTC,"1.27 fold enrichment (6-mer frequency, TF over GST control)"
10,TATTAG,"1.04 fold enrichment (6-mer frequency, TF over GST control)"
11,ACGCTG,"1.15 fold enrichment (6-mer frequency, TF over GST control)"
12,TGTACG,"1.2 fold enrichment (6-mer frequency, TF over GST control)"
13,CTTTTA,"1.42 fold enrichment (6-mer frequency, TF over GST control)"
14,CCCCGC,"1.23 fold enrichment (6-mer frequency, TF over GST control)"
15,TTTCTG,"1.29 fold enrichment (6-mer frequency, TF over GST control)"
16,GTTTTA,"1.02 fold enrichment (6-mer frequency, TF over GST control)"
17,CCGATC,"1.13 fold enrichment (6-mer frequency, TF over GST control)"
18,GCCTTT,"1.27 fold enrichment (6-mer frequency, TF over GST control)"
19,TTCTTG,"1.56 fold enrichment (6-mer frequency, TF over GST control)"

# Target: T2, ETS2 (Homo sapiens, UniProt P15036 1-469)
# T2 sequence: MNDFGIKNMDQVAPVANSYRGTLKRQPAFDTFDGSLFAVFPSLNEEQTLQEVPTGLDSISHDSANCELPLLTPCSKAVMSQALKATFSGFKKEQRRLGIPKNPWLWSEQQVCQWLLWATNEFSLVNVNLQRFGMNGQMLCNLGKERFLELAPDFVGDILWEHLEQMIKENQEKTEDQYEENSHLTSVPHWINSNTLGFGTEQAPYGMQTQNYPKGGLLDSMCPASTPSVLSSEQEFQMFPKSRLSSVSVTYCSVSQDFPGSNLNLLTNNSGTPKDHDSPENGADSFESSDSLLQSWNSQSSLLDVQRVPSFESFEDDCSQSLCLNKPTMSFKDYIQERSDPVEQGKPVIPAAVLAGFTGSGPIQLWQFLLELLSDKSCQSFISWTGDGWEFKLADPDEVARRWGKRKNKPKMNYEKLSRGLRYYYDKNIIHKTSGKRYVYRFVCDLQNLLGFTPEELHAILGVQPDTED
# Experiment: as above
# Conditions: protein: recombinant; tags: N-terminal GST; dsDNA, one strand shown
# Summary of the method: as §1
row,Sequence,binding signal
1,CTGATG,"1.68 fold enrichment (6-mer frequency, TF over GST control)"
2,CCCGGA,"2.98 fold enrichment (6-mer frequency, TF over GST control)"
3,TATGTG,"1.07 fold enrichment (6-mer frequency, TF over GST control)"
4,ACCCGC,"1.15 fold enrichment (6-mer frequency, TF over GST control)"
5,CTCACC,"1.11 fold enrichment (6-mer frequency, TF over GST control)"
6,CCGTAT,"1.18 fold enrichment (6-mer frequency, TF over GST control)"
7,CTCACT,"1.6 fold enrichment (6-mer frequency, TF over GST control)"
8,TTCATC,"1.17 fold enrichment (6-mer frequency, TF over GST control)"
9,CTAACG,"1.15 fold enrichment (6-mer frequency, TF over GST control)"
10,CACACA,"1.14 fold enrichment (6-mer frequency, TF over GST control)"
11,TATTGC,"1.36 fold enrichment (6-mer frequency, TF over GST control)"
12,CGCTGC,"1.28 fold enrichment (6-mer frequency, TF over GST control)"
13,ACTGCA,"1.12 fold enrichment (6-mer frequency, TF over GST control)"
14,CACATT,"1.2 fold enrichment (6-mer frequency, TF over GST control)"
15,ACCGGA,"3.14 fold enrichment (6-mer frequency, TF over GST control)"
16,CGGATG,"1.83 fold enrichment (6-mer frequency, TF over GST control)"
17,ACTTGG,"1.16 fold enrichment (6-mer frequency, TF over GST control)"
18,GAATTC,"1.33 fold enrichment (6-mer frequency, TF over GST control)"
19,CGCCGA,"1.22 fold enrichment (6-mer frequency, TF over GST control)"
20,TGCAAA,"1.05 fold enrichment (6-mer frequency, TF over GST control)"

row,Sequence,binding signal
1,AAAAAC,"1.29 fold enrichment (6-mer frequency, TF over GST control)"
2,CTTTCT,"1.55 fold enrichment (6-mer frequency, TF over GST control)"
3,TGGTCC,"1.23 fold enrichment (6-mer frequency, TF over GST control)"
4,ATTCAA,"1.36 fold enrichment (6-mer frequency, TF over GST control)"
5,CTTACA,"1.14 fold enrichment (6-mer frequency, TF over GST control)"
6,CTTGCA,"1.33 fold enrichment (6-mer frequency, TF over GST control)"
7,GATATG,"1.18 fold enrichment (6-mer frequency, TF over GST control)"
8,TCACAT,"1.25 fold enrichment (6-mer frequency, TF over GST control)"
9,CTGGTC,"1.21 fold enrichment (6-mer frequency, TF over GST control)"
10,TATTAG,"1.06 fold enrichment (6-mer frequency, TF over GST control)"
11,ACGCTG,"1.06 fold enrichment (6-mer frequency, TF over GST control)"
12,TGTACG,"1.17 fold enrichment (6-mer frequency, TF over GST control)"
13,CTTTTA,"1.32 fold enrichment (6-mer frequency, TF over GST control)"
14,CCCCGC,"1.14 fold enrichment (6-mer frequency, TF over GST control)"
15,TTTCTG,"1.37 fold enrichment (6-mer frequency, TF over GST control)"
16,GTTTTA,"1.1 fold enrichment (6-mer frequency, TF over GST control)"
17,CCGATC,"1.18 fold enrichment (6-mer frequency, TF over GST control)"
18,GCCTTT,"1.14 fold enrichment (6-mer frequency, TF over GST control)"
19,TTCTTG,"1.39 fold enrichment (6-mer frequency, TF over GST control)"

# Target: T3, SPDEF (Homo sapiens, UniProt O95238 1-335)
# T3 sequence: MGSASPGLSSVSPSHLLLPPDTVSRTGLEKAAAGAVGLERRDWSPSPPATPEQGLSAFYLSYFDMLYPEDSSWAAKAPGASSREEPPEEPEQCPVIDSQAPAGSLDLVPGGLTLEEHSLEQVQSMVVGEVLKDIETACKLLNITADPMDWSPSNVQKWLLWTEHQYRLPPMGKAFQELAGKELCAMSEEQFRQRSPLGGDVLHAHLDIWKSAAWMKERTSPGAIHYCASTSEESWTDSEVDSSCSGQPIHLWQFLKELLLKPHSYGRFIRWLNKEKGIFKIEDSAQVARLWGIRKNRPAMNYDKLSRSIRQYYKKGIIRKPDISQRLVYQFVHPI
# Experiment: as above
# Conditions: protein: recombinant; tags: N-terminal GST; dsDNA, one strand shown
# Summary of the method: as §1
row,Sequence,binding signal
1,CTGATG,"1.5 fold enrichment (6-mer frequency, TF over GST control)"
2,CCCGGA,"3.97 fold enrichment (6-mer frequency, TF over GST control)"
3,TATGTG,"1.09 fold enrichment (6-mer frequency, TF over GST control)"
4,ACCCGC,"1.16 fold enrichment (6-mer frequency, TF over GST control)"
5,CTCACC,"1.12 fold enrichment (6-mer frequency, TF over GST control)"
6,CCGTAT,"1.41 fold enrichment (6-mer frequency, TF over GST control)"
7,CTCACT,"1.44 fold enrichment (6-mer frequency, TF over GST control)"
8,TTCATC,"1.36 fold enrichment (6-mer frequency, TF over GST control)"
9,CTAACG,"1.16 fold enrichment (6-mer frequency, TF over GST control)"
10,CACACA,"1.07 fold enrichment (6-mer frequency, TF over GST control)"
11,TATTGC,"1.31 fold enrichment (6-mer frequency, TF over GST control)"
12,CGCTGC,"1.15 fold enrichment (6-mer frequency, TF over GST control)"
13,ACTGCA,"1.13 fold enrichment (6-mer frequency, TF over GST control)"
14,CACATT,"1.18 fold enrichment (6-mer frequency, TF over GST control)"
15,ACCGGA,"4.52 fold enrichment (6-mer frequency, TF over GST control)"
16,CGGATG,"3.14 fold enrichment (6-mer frequency, TF over GST control)"
17,ACTTGG,"1.21 fold enrichment (6-mer frequency, TF over GST control)"
18,GAATTC,"1.33 fold enrichment (6-mer frequency, TF over GST control)"
19,CGCCGA,"1.15 fold enrichment (6-mer frequency, TF over GST control)"
20,TGCAAA,"1.1 fold enrichment (6-mer frequency, TF over GST control)"

row,Sequence,binding signal
1,AAAAAC,"1.23 fold enrichment (6-mer frequency, TF over GST control)"
2,CTTTCT,"1.44 fold enrichment (6-mer frequency, TF over GST control)"
3,TGGTCC,"1.26 fold enrichment (6-mer frequency, TF over GST control)"
4,ATTCAA,"1.31 fold enrichment (6-mer frequency, TF over GST control)"
5,CTTACA,"1.34 fold enrichment (6-mer frequency, TF over GST control)"
6,CTTGCA,"1.49 fold enrichment (6-mer frequency, TF over GST control)"
7,GATATG,"1.24 fold enrichment (6-mer frequency, TF over GST control)"
8,TCACAT,"1.44 fold enrichment (6-mer frequency, TF over GST control)"
9,CTGGTC,"1.24 fold enrichment (6-mer frequency, TF over GST control)"
10,TATTAG,"1.06 fold enrichment (6-mer frequency, TF over GST control)"
11,ACGCTG,"1.24 fold enrichment (6-mer frequency, TF over GST control)"
12,TGTACG,"1.29 fold enrichment (6-mer frequency, TF over GST control)"
13,CTTTTA,"1.18 fold enrichment (6-mer frequency, TF over GST control)"
14,CCCCGC,"1.06 fold enrichment (6-mer frequency, TF over GST control)"
15,TTTCTG,"1.46 fold enrichment (6-mer frequency, TF over GST control)"
16,GTTTTA,"1.04 fold enrichment (6-mer frequency, TF over GST control)"
17,CCGATC,"1.22 fold enrichment (6-mer frequency, TF over GST control)"
18,GCCTTT,"1.15 fold enrichment (6-mer frequency, TF over GST control)"
19,TTCTTG,"1.28 fold enrichment (6-mer frequency, TF over GST control)"
